Seven molecules from PubChem BioAssay (NCI) can be followed below.

Values joined by “and” are separate entries in the source; they are usually repeats but may differ in a detail not shown here. Identical values can stand only once. Compounds without any hit were thinned out: in the full panel of roughly 79,000, 15% have a hit. A structure can be active in one record and inactive in another. Active and inactive are the calls of the source. Cut-off read from the data, not from the text of the source: active = growth inhibition above about 70%; inactive = the rest.

A short description of test [1]: NCI Yeast Anticancer Drug Screen. Data for the rad50 strain (AID 155).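 Note: 0% = growth of vehicle-only cultures of the same strain.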 As to conditions: S. cerevisiae rad50 strain growth inhibition, stronger effect = higher value. In a few lines: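 Vehicle-treated cultures provide the reference for the growth inhibition reported for compound-exposed, repair-deficient yeast.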
A short description of test [2]: NCI Yeast Anticancer Drug Screen. Data for the mec2-1 strain (AID 157). The note with it: S. cerevisiae mec2-1 strain, stronger effect = higher value. In outline:
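Each compound was tested on mec2-1 yeast, a strain altered in DNA damage repair or cell cycle control. Growth inhibition is reported relative to vehicle.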

Test [3] in a line: NCI Yeast Anticancer Drug Screen. Data for the sgs1 mgt1 strain (AID 161).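 Note: 0% = growth of cultures given vehicle only.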 The note with it: S. cerevisiae sgs1 mgt1 strain, stronger effect = higher value. In outline:
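Mutant yeast exposed to compound; growth scored against vehicle-only wells.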

Test [4] can be described thus: NCI Yeast Anticancer Drug Screen. Data for the cln2 rad14 strain (AID 165).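 Note: 0% = growth equal to vehicle treated cultures.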 As to conditions: S. cerevisiae cln2 rad14 strain, stronger effect = higher value. In a few lines: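 Test compounds were added to cln2 rad14 yeast cultures; inhibition of growth was then determined by comparison with vehicle treatment.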
A short description of test [5]: NCI Yeast Anticancer Drug Screen. Data for the bub3 strain (AID 167). The note with it: S. cerevisiae bub3 mutant strain, stronger effect = higher value. In a few lines: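 Mutant yeast screening strain plus compound; vehicle-treated cultures serve as the 0% inhibition reference.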
A short description of test [6]: NCI Yeast Anticancer Drug Screen. Data for the mlh1 rad18 strain (AID 175). The note with it: S. cerevisiae mlh1 rad18 strain growth inhibition, stronger effect = higher value. In a few lines:
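Inhibition values reflect reduced growth of mutant yeast versus vehicle-treated controls following compound exposure; the mutations affect DNA damage repair.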

Setting [7] is: at 5.0 µM (retest, dose inferred, filed as 0.5).
[8] abbreviates: at 50.0 µM (retest, dose inferred, filed as 5.0).

Turning to `O=C(c1ccccc1)C(c1ccccc1)C(O)c1ccc([N+](=O)[O-])cc1` (stereo unspecified), the growth inhibition in test [1] (setting [7]) was 9% (inactive) and 2% (inactive); in test [1] (setting [8]) it was 89% (active) and 99% (active); in test [1] (at 50.0 µM) it was 96% (active) and 98.2% (active); in test [2] (setting [7]), 13% (inactive) and -8% (inactive); in test [2] (setting [8]) it was 96% (active) and 99% (active); in test [2] (at 50.0 µM) it was 98.4% (active) and 99.5% (active). For the same molecule, the growth inhibition in test [3] (setting [7]) was 6% (inactive) and -14% (inactive); in test [3] (setting [8]), 94% (active) and 99% (active); in test [3] (at 50.0 µM), 97.1% (active) and 98.8% (active); in test [4] (setting [7]), 9% (inactive) and 3% (inactive); in test [4] (setting [8]), 96% (active) and 99% (active); in test [4] (at 50.0 µM), 94.8% (active) and 99.2% (active). Besides, the growth inhibition was 19% (inactive) and 1% (inactive) in test [5] (setting [7]); 92% (active) and 99% (active) in test [5] (setting [8]); 95.6% (active) and 98.9% (active) in test [5] (at 50.0 µM); 11% (inactive) and 6% (inactive) in test [6] (setting [7]); 95% (active) and 99% (active) in test [6] (setting [8]); 96.7% (active) and 99.5% (active) in test [6] (at 50.0 µM).
Regarding `COC(=O)[C@@H](NS(=O)(=O)CC12CCC(CC1)C2(C)C)C(C)(C)C`, the growth inhibition in test [1] (setting [7]) is 2% (inactive); in test [1] (setting [8]), 50% (inactive); in test [1] (at 50.0 µM) it was 14.2% (inactive); in test [2] (setting [7]) it was 1% (inactive); in test [2] (setting [8]), 51% (inactive); in test [2] (at 50.0 µM) it was 26.1% (inactive). Also, the growth inhibition in test [3] (setting [7]) is 16% (inactive); in test [3] (setting [8]), 70% (active); in test [3] (at 50.0 µM) it was 25.7% (inactive); in test [4] (setting [7]), 6% (inactive); in test [4] (setting [8]) it was 48% (inactive); in test [4] (at 50.0 µM), 21.4% (inactive). The growth inhibition in test [5] (setting [7]) is 0% (inactive); in test [5] (setting [8]), 54% (inactive); in test [5] (at 50.0 µM), 10.9% (inactive); in test [6] (setting [7]), 0% (inactive); in test [6] (setting [8]) it was 83% (active); in test [6] (at 50.0 µM), 58.6% (inactive).
Consider `CC(=O)OC1OC(=O)C(C)(C(C)=O)C1C` (stereo unspecified), for which the growth inhibition is 19% (inactive) in test [1] (setting [7]); 95% (active) in test [1] (setting [8]); 89.9% (active) in test [1] (at 50.0 µM); 10% (inactive) in test [2] (setting [7]); 96% (active) in test [2] (setting [8]); 89.6% (active) in test [2] (at 50.0 µM). Also, the growth inhibition in test [3] (setting [7]) was 25% (inactive); in test [3] (setting [8]) it was 93% (active); in test [3] (at 50.0 µM) it was 89.9% (active); in test [4] (setting [7]) it was 27% (inactive); in test [4] (setting [8]) it was 81% (active); in test [4] (at 50.0 µM), 83.2% (active). Further, the growth inhibition is 23% (inactive) in test [5] (setting [7]); 93% (active) in test [5] (setting [8]); 89.2% (active) in test [5] (at 50.0 µM); 22% (inactive) in test [6] (setting [7]); 96% (active) in test [6] (setting [8]); 89.6% (active) in test [6] (at 50.0 µM).
As for `Nc1cc2ccc(O)cc2c2ccccc12`, the growth inhibition in test [1] (setting [7]) was 0% (inactive); in test [1] (setting [8]) it was 81% (active); in test [1] (at 50.0 µM), 94.8% (active); in test [2] (setting [7]) it was 4% (inactive); in test [2] (setting [8]), 51% (inactive); in test [2] (at 50.0 µM), 86.2% (active). Further, the growth inhibition in test [3] (setting [7]) was -1% (inactive); in test [3] (setting [8]), 54% (inactive); in test [3] (at 50.0 µM), 91% (active); in test [4] (setting [7]), 1% (inactive); in test [4] (setting [8]) it was 34% (inactive); in test [4] (at 50.0 µM), 67.5% (inactive). The growth inhibition was 2% (inactive) in test [5] (setting [7]); 89% (active) in test [5] (setting [8]); 93.4% (active) in test [5] (at 50.0 µM); -1% (inactive) in test [6] (setting [7]); 82% (active) in test [6] (setting [8]); 94.7% (active) in test [6] (at 50.0 µM).
In the case of `CCN(CC)Cc1cc2[nH]c3c4ccc(Cl)cc4ncc3c2cc1OC` (tested in a mixture with another compound), the growth inhibition in test [1] (setting [7]) was 3% (inactive); in test [1] (setting [8]), 71% (active); in test [1] (at 50.0 µM) it was 59.4% (inactive) and 65% (inactive); in test [2] (setting [7]) it was 2% (inactive); in test [2] (setting [8]), 58% (inactive); in test [2] (at 50.0 µM), 38.8% (inactive) and 66% (inactive). Besides, the growth inhibition in test [3] (setting [7]) is 0% (inactive); in test [3] (setting [8]) it was 48% (inactive); in test [3] (at 50.0 µM) it was 55.1% (inactive) and 74.2% (active); in test [4] (setting [7]), -2% (inactive); in test [4] (setting [8]), 47% (inactive); in test [4] (at 50.0 µM) it was -1.65% (inactive) and 29.1% (inactive). The growth inhibition was 4% (inactive) in test [5] (setting [7]); 58% (inactive) in test [5] (setting [8]); 44.8% (inactive) and 48.6% (inactive) in test [5] (at 50.0 µM); 3% (inactive) in test [6] (setting [7]); 74% (active) in test [6] (setting [8]); 64.3% (inactive) and 77.5% (active) in test [6] (at 50.0 µM).
Regarding `O=S(=O)(O)c1ccc(-c2c3nc(c(-c4ccc(S(=O)(=O)O)cc4)c4ccc([nH]4)c(-c4ccc(S(=O)(=O)O)cc4)c4nc(c(-c5ccc(S(=O)(=O)O)cc5)c5ccc2[nH]5)C=C4)C=C3)cc1`, the growth inhibition in test [1] (setting [7]) is 61% (inactive) and 82% (active); in test [1] (setting [8]) it was 94% (active) and 91% (active); in test [1] (at 50.0 µM), 92.8% (active) and 94.3% (active); in test [2] (setting [7]), 72% (active) and 96% (active); in test [2] (setting [8]), 97% (active) and 95% (active); in test [2] (at 50.0 µM), 96.8% (active) and 87.5% (active). The growth inhibition in test [3] (setting [7]) is 74% (active) and 68% (inactive); in test [3] (setting [8]), 29% (inactive) and 51% (inactive); in test [3] (at 50.0 µM) it was 94.8% (active) and 91.8% (active); in test [4] (setting [7]) it was 32% (inactive) and 40% (inactive); in test [4] (setting [8]), 80% (active) and 67% (inactive); in test [4] (at 50.0 µM), 91.8% (active) and 91.4% (active). Besides, the growth inhibition is 51% (inactive) and 64% (inactive) in test [5] (setting [7]); 92% (active) and 83% (active) in test [5] (setting [8]); 93.6% (active) and 92.8% (active) in test [5] (at 50.0 µM); 74% (active) and 93% (active) in test [6] (setting [7]); 92% (active) and 93% (active) in test [6] (setting [8]); 96% (active) and 91.2% (active) in test [6] (at 50.0 µM).
As to `Nc1ccc2c(ccc3ccc4ccccc4c32)c1`, the growth inhibition in test [1] (setting [7]) was -6% (inactive); in test [1] (setting [8]), 93% (active); in test [1] (at 50.0 µM), 96.7% (active); in test [2] (setting [7]), -8% (inactive); in test [2] (setting [8]) it was 98% (active); in test [2] (at 50.0 µM), 96.8% (active). The growth inhibition in test [3] (setting [7]) is -8% (inactive); in test [3] (setting [8]), 98% (active); in test [3] (at 50.0 µM), 97.8% (active); in test [4] (setting [7]), -7% (inactive); in test [4] (setting [8]), 96% (active); in test [4] (at 50.0 µM) it was 95.5% (active). In addition, the growth inhibition in test [5] (setting [7]) is -6% (inactive); in test [5] (setting [8]), 97% (active); in test [5] (at 50.0 µM) it was 96.7% (active); in test [6] (setting [7]), 17% (inactive); in test [6] (setting [8]), 97% (active); in test [6] (at 50.0 µM), 95.6% (active).
